Among the data in PubChem BioAssay AID1745857 (National Center for Advancing Translational Sciences (NCATS), 2022) are Potency and activity change, negative = inhibition values, retold here.

Screen size: about 120,000 compounds; about 370 (0.31%) were called active. A call without a number means that no potency is given here. About 4% were inconclusive and are not listed. This is one part of a sample in which actives are shown more often than they occur. Values without a mark were called inactive. Calls follow the shape of the full dose curve.
Potency is read from the fitted curve at half-maximal effect.

This experiment can be described thus: Primary qHTS Assay for Foot and Mouth Disease Virus Antivirals against NCGC Sytravon and CBC Compound Libraries: Renilla Luciferase Signal. Also: nearly all actives have a fitted effect of over 55% in size. The conditions noted are these: FMDV replicon cells; series mostly up to 57.5 µM. On the technique in general: qHTS replaces the single test concentration by a dilution series.
In the case of `FC(F)(F)c1ccccc1C(c1ccccc1)N1CCCNCC1` (stereo not drawn), the Potency result was “inactive”.

Consider `CCCn1nc(C(=O)Nc2ncc(Cc3ccc(F)cc3)s2)ccc1=O`, for which the Potency was 25.1 µM (active).

In the case of `Cc1ccc2c(Cn3nnc(-c4ccc(F)cc4)n3)cc(=O)oc2c1`, the Potency entry was “inactive”.

Consider `Cc1cc(C)cc(Nc2nc(NCc3ccco3)nc3c2cnn3-c2ccccc2)c1`, for which the Potency result is “inactive”.

`CNC/C=C/COc1ccc(C)c(C)c1`: the Potency entry is “inactive”.

As for `CC1(C)CC(=O)C2=C(C1)N(Cc1ccccc1)C(CCC1CCCCC1)=NC2(C(F)(F)F)C(F)(F)F`, the Potency entry was “inactive”.

`CC(C)NC(=O)CN1CCCN(C(=O)c2cc3ccccc3n2C)CC1`: the Potency result was “inactive”.

As for `CC(CC(=O)Nc1ccc(O)cc1)(C(=O)O)c1ccccc1` (stereo not drawn), the Potency entry is “inactive”.

With `CCCCS(=O)C1CCCCC1OC(=O)c1ccccc1` (stereo not drawn), the Potency entry is “inactive”.

With `Cc1ccc(C)c(NC(NC(=O)c2cccc(Cl)c2)C(Cl)(Cl)Cl)c1` (stereo not drawn), the Potency result was “inactive”.

Turning to `Cc1cnc(NC(=O)CNC(=O)c2ccoc2)s1`, the Potency entry was “inactive”.

Consider `C=C(C)CN1CCN(CCO)CC1`, for which the Potency result is “inactive”.

Turning to `Cc1[nH]c2ccccc2c1C(C(=O)O)N1CCN(Cc2ccccn2)CC1` (stereo not drawn), the Potency result was “inactive”.

Take `CCn1c(C)cc(C(=O)Cn2nc(C)c(C)c(C#N)c2=O)c1C`: the Potency result was “inactive”.

On to `CCN1C(=O)c2ccccc2S(=O)c2ccc(C(=O)NCc3ccc(F)cc3)cc21` (stereo not drawn), for which the Potency result was “inactive”.

Regarding `Cc1ncsc1C(=O)NCc1ccc(N2CCCCCC2)nc1`, the Potency is 12.6 µM (active).

As to `CCCC(=O)Nc1nc2ccc(CCC(=O)NCc3cc(Br)ccc3OC)cc2s1`, the Potency result is “inactive”.

In the case of `NS(=O)(=O)c1ccc(NC(=O)COc2ncnc3ccc(Br)cc23)cc1`, the Potency result is “inactive”.

On to `Fc1ccc(Oc2ccc(CNc3ncccn3)cn2)cc1`, for which the Potency entry is “inactive”.

Take `COC(=O)c1ccc(C2C(c3ccccc3)=C(O)C(=O)N2c2ccc(Cl)cc2)cc1` (stereo not drawn): the Potency entry was “inactive”.

With `CN(C)C(CNC(=O)Cc1n[nH]c(=O)c2ccccc12)Cc1ccccc1` (stereo not drawn), the Potency result was “inactive”.

Turning to `Cc1nn(Cc2ccc(F)cc2)c(C)c1NC(=O)c1cc(CC(C)C)on1`, the Potency is 25.1 µM (active).

As for `CSCCCNC(=S)NNC(N)=O`, the Potency result is “inactive”.

With `O=C(NC1CCCCC1)c1ccc2c(c1)N(Cc1ccc(Cl)cc1)C(=O)c1ccccc1S2=O` (stereo not drawn), the Potency result was “inactive”.

Consider `Nc1nccnc1C(=O)NCCc1ccc(F)cc1`, for which the Potency result is “inactive”.

Regarding `Cc1cccc(NC(=O)CSc2ncnc3ccccc23)c1`, the Potency result was “inactive”.

As to `COc1ccc(C)cc1NC(=O)c1ccc2c(c1)NC(=O)CS2`, the Potency result is “inactive”.

For the compound `CC1CC1C(=O)Nc1ccc2c(c1)CCC2` (stereo not drawn), the Potency result is “inactive”.

Take `O=C(NCc1ccc2c(c1)CCN2C(=O)c1ccccc1)c1ccccc1`: the Potency entry was “inactive”.

For `COC(=O)C(N)Cc1ccc2ccccc2c1` (stereo not drawn), the activity change, negative = inhibition is -8.69% [at 1.06 µM].

With `Cc1cc2oc(=O)cc(CN3CCN(c4ccccc4)CC3)c2cc1O`, the Potency result was “inactive”.

As to `COc1c(C)cccc1C(=O)Nc1cccc2ncccc12`, the Potency entry is “inactive”.

Consider `CN(C)CCNC(C(=O)O)c1c[nH]c2cc(F)ccc12` (stereo not drawn), for which the Potency result is “inactive”.

Regarding `COc1ccc(CSc2nnc(C3CC3)n2C2CC2)cc1F`, the Potency entry is “inactive”.

For `COc1ccc(-c2c(C)oc3cc(OC)ccc3c2=O)cc1`, the Potency entry was “inactive”.

Consider `COc1ccc(NC(=O)COC(=O)c2nn(C)c(=O)c3ccccc23)cc1Cl`, for which the Potency entry was “inactive”.

With `CC1CCN(S(=O)(=O)c2ccc3oc(=O)ccc3c2)CC1`, the Potency entry is “inactive”.

Take `COc1ccc(-n2nnc(-c3nsc(NC(=O)c4ccc(C)c(C)c4)n3)c2C)cc1Cl`: the Potency entry was “inactive”.

As to `CCOC(=O)C1=C(CNCc2ccc(C)cc2)NC(=O)NC1c1ccc(Cl)cc1` (stereo not drawn), the Potency entry is “inactive”.

As to `Fc1cccc(-c2nc(COc3ccc4ccc(C(F)(F)F)nc4c3)co2)c1`, the Potency entry was “inactive”.

For `COC(=O)CN1CCCC1c1ccsc1` (stereo not drawn), the Potency entry was “inactive”.

`CC(C)Cn1c(=O)c2ccccc2n2c(SCC(=O)Nc3ccc(F)cc3F)nnc12`: the Potency entry is “inactive”.

As for `O=C(Nc1ccc2oc(-c3cccc(Br)c3)nc2c1)c1cccs1`, the Potency entry is “inactive”.

As to `Cc1ccc(NS(=O)(=O)c2c(C)[nH]c(C)c2C(=O)N2CCCCC2)c(C)c1`, the Potency result is “inactive”.

Consider `Cc1ccc(S(C)(=O)=O)cc1NCc1ccccc1F`, for which the Potency entry is “inactive”.

As for `COc1ccc(Cl)cc1NC(=O)COC(=O)c1nn(C)c(=O)c2ccccc12`, the Potency entry was “inactive”.

Consider `C[C@@H](C(=O)N1CCN(c2ccccc2)CC1)n1cnc2ccccc2c1=O`, for which the Potency result was “inactive”.

With `CCc1ccc(/C=C(\C#N)C(=O)NC2CC2)s1`, the Potency entry is “inactive”.

With `CN(C(N)=NC(=O)/C=C/c1ccccc1)C(C#Cc1ccccc1)Cc1ccccc1` (stereo not drawn), the Potency result is “inactive”.

Consider `Cc1ccc(C)c(N2CCN(C(=O)C3CCC(CNS(=O)(=O)c4cccs4)CC3)CC2)c1` (stereo not drawn), for which the Potency is 31.6 µM (active).

Consider `Cc1[nH]n(-c2nc(-c3ccccc3)cs2)c(=O)c1CC(=O)Nc1cccc(Cl)c1`, for which the Potency result was “inactive”.

With `CCOC(=O)c1ccccc1NC(=O)COC(=O)c1ccc2c(c1)NC(=O)C(C)S2` (stereo not drawn), the Potency entry is “inactive”.

For the compound `O=C(CC(=O)c1ccc(F)cc1)c1ccc(F)cc1`, the Potency result was “inactive”.

For the compound `Cc1cccc(CN2CCN(Cc3cc(=O)oc4c(C)c(O)ccc34)CC2)c1`, the Potency was 20 µM (active).

Regarding `COc1ccc(C(=O)/C(=C/c2ccncc2)c2nc3ccccc3o2)cc1OC`, the Potency was 15.8 µM (active).

For `COc1cccc(CNC(=O)C2CCC(CNS(=O)(=O)c3cccs3)CC2)c1` (stereo not drawn), the Potency entry was “inactive”.

For the compound `O=C(O)c1ccc2c(c1)N(Cc1ccc(F)cc1)C(=O)c1ccccc1S2=O` (stereo not drawn), the Potency was 8.91 µM (active).

For the compound `NCCOc1ccc(C(F)(F)F)cc1`, the Potency entry is “inactive”.

As to `Cc1nn(Cc2ccc(F)cc2)c(C)c1NC(=O)c1noc2c1CCc1ccccc1-2`, the Potency result was “inactive”.

Turning to `O=C(NCc1cccs1)C1CCN(c2nccn3nc(-c4ccccc4)cc23)CC1`, the Potency entry is “inactive”.

Consider `CCOc1ccccc1OCC(=O)Nc1cccc2ncccc12`, for which the Potency was 8.91 µM (active).

`CC(Oc1ccc(C#N)cc1)C(=O)NC(C1CC1)C1CC1` (stereo not drawn): the Potency entry was “inactive”.

Consider `COc1ccc(/C=C/c2nc3ccccc3o2)cc1OCC(C)C`, for which the Potency result is “inactive”.

On to `CCOc1ccc(NC(C)=O)cc1S(=O)(=O)Nc1ccccc1-c1nnc2n1CCCCC2`, for which the Potency entry is “inactive”.

Regarding `COc1ccc(CNc2oc(-c3ccc(C)cc3)nc2C#N)cc1`, the Potency result was “inactive”.

Take `COc1ccc2cc(CNC(=O)c3nccnc3N)ccc2c1`: the Potency was 22.4 µM (active).

For `CN(Cc1ccc2c(c1)OCCO2)CC(O)COc1ccccc1C(C)(C)C` (stereo not drawn), the Potency result was “inactive”.

Consider `CCCN(CC(=O)Nc1cccc(C(=O)NC2CC2)c1)Cc1nnc(-c2cccs2)o1`, for which the Potency result was “inactive”.

Consider `O=C(Cc1ccc(F)cc1)Nc1c(NC2CCCCC2)c2ccccc2oc1=O`, for which the Potency result was “inactive”.

In the case of `Cc1sc2nc(SCc3ccc(Cl)cc3)n(CCCN3CCOCC3)c(=O)c2c1C`, the Potency entry was “inactive”.

With `CCc1cc(C(=O)N2CCN(c3ccccc3OC)CC2)no1`, the Potency entry is “inactive”.

Turning to `O=C(Nc1ccccc1)C1=C(Nc2ccc(F)cc2F)c2ccccc2S1(=O)=O`, the Potency result is “inactive”.

`O=C(COc1ccc2c(c1)CCC2)OCC(=O)c1ccc2c(c1)OCCO2`: the Potency result is “inactive”.

As for `COc1ccc(NC(C)=O)cc1NC(=O)/C=C/c1nc2ccccc2o1`, the Potency result was “inactive”.

For `COc1ccc(-c2c(C)c3ccc(OS(C)(=O)=O)cc3oc2=O)cc1`, the Potency was 15.8 µM (active).

With `Cc1ccc(N/N=C/C=C/c2ccccc2)cc1Cl`, the Potency entry was “inactive”.

Consider `COc1ccc(OC)c(CNC(=O)c2scnc2C)c1`, for which the Potency entry is “inactive”.

Turning to `COc1cc(C(=O)Oc2c(C)cccc2C)cc(Cl)c1OC(C)C`, the activity change, negative = inhibition was -5.15% [at 1.06 µM].

Turning to `O=C(Cc1ccccc1Cl)N1CCN(c2ncnc3nc[nH]c23)CC1`, the Potency result was “inactive”.

In the case of `CCOc1ccc(CCNC(=O)C(C)n2nc(C)n3c(cc4sccc43)c2=O)cc1OCC` (stereo not drawn), the Potency entry was “inactive”.

In the case of `CCc1nnsc1C(=O)NC(C)c1cccc(OC(C)C)c1` (stereo not drawn), the Potency entry was “inactive”.

On to `Cc1cc(C(C)(C)C)cc(C)c1CCNC(=O)c1ccc(NC(=O)CC#N)cc1`, for which the activity change, negative = inhibition was -11.7% [at 1.06 µM].

As for `CC1CCc2sc(N)c(C#N)c2C1` (stereo not drawn), the Potency result was “inactive”.
